According to PubChem BioAssay (NCATS):
Several values for one entry are separate records, joined by “and”; a condition that tells them apart may be missing. Equal entries are not always repeated. Inconclusive results are not listed. A number with no mark means an inactive call. Activity calls are given as the source filed them. Calls come from the whole dose curve; as a rule, active = well fitted curve in the direction sought with a large enough effect; inconclusive = small, poorly fitted or top-dose-only effect, or another doubt; inactive = no such curve, though single readings can be large; an effect the other way counts as inactive or inconclusive.

Columns and labels:
[1] = Viability qHTS for spleen associated tyrosine kinase inhibitor (SYKi) drug resistant MV4-11 cells (AID 1963824); note: nearly all actives have a fitted effect of over 35% in size
Summary of the method: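 CellTiter-Glo luminescence, read 10 min after reagent addition, reports viability after a 72 hr compound exposure. Cells are an MV4-11 line made resistant to SYK inhibition, seeded at 500 per well onto compound-containing plates.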

[2] = Cellular viability qHTS for adrenocortical cancer (ACC) cell line SW-13 (AID 1963989); details: SW-13 ACC cells viability, CellTiter-Glo, 48 h; activity (max response): hits give low values; note: nearly all actives have a fitted effect of over 65% in size;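 for activity (max response): cells grown in serum-free medium with ITS supplement; % is set by controls: 0 for no effect and ±100 for the full control effect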
Summary of the method: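 Compound titrations (up to 46 uM final, in DMSO) were applied to SW-13 cells for 48 h at 37C/5% CO2. Reading used CellTiter-Glo after 20 min at room temperature; fitted curves yielded IC50 and efficacy.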

[3] = Cellular viability qHTS for adrenocortical cancer (ACC) cell line NCI-H295R (AID 1963990); note: nearly all actives have a fitted effect of over 60% in size
Summary of the method: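 Readout: CellTiter-Glo luminescence, 20 min RT. Exposure: 48 h, 37C/5% CO2. Cells: NCI-H295R, ITS-DMEM serum-free. Range: up to 46 uM. Analysis: 4PL fit, IC50 plus efficacy.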
Potency is the fitted concentration of half-maximal effect.

| SMILES | Potency [1] | activity (max response) [2] | Potency [3] | Potency [2] |
| --- | --- | --- | --- | --- |
| C#C[C@]1(O)CC[C@H]2[C@@H]3CCc4cc(OC5CCCC5)ccc4[C@H]3CC[C@@]21C | 11.9 µM (active) | -6.39% | 14.6 µM (active) |  |
| CCc1cccc2c3c([nH]c12)[C@@](CC)(CC(=O)O)OCC3 | 14.8 µM (active) | -21.1% | inactive |  |
| Cc1cc(C)cc(OCC2CNC(=O)O2)c1 (stereo not drawn) | inactive | 4.02% | inactive |  |
| Cc1c(N(C)C)c(=O)n(-c2ccccc2)n1C | inactive | 10.1% | inactive |  |
| COc1ccc([C@@H]2CC(=O)c3c(O)cc(O[C@@H]4O[C@H](CO[C@@H]5O[C@@H](C)[C@H](O)[C@@H](O)[C@H]5O)[C@@H](O)[C@H](O)[C@H]4O)cc3O2)cc1O | 8.33 µM (active) | 3.7% | inactive |  |
| Cc1cc2nc3ccc(=[N+](C)C)cc-3sc2cc1N | 1.68 µM (active) |  | 5.8 µM (active) | 4.61 µM (active) |
| COc1nc(OCc2cccc(-c3ccccc3)c2C)ccc1CNCCNC(C)=O | 3.72 µM (active) |  | 6.31 µM (active) | 7.94 µM (active) |
| Cc1c(CN2CCC(Nc3ncnc4sc(CC(F)(F)F)cc34)CC2)ccc2c1cc(C#N)n2Cc1cn[nH]c1 | 0.468 µM (active) |  | 6.31 µM (active) | 4.47 µM (active) |
| CCOc1ccc2ccccc2c1C(=O)N[C@@H]1C(=O)N2[C@@H]1SC(C)(C)[C@@H]2C(=O)O | inactive | 2.64% | inactive |  |
| Cc1ccccc1N1CCN(CCc2nnc3n2CCCC3)CC1 | inactive | 9.97% | inactive |  |
| COc1ccccc1[C@H](c1cccc2ccccc12)[C@@](C)(C#N)C(=O)N1CCC(c2cccc(C(F)(F)F)c2)CC1 | 8.33 µM (active) | -5.9% | inactive |  |
| CC[C@H](NC(=O)[C@H](CS(=O)(=O)CC1CC1)N[C@@H](c1ccc(F)cc1)C(F)(F)F)C(=O)C(=O)NC1CC1 | inactive | -11.3% | inactive |  |
| CC1(C)S[C@@H]2[C@H](NC(=O)Cc3ccccc3)C(=O)N2[C@H]1C(=O)O (tested in a mixture with another compound) | inactive | 7.44% | inactive |  |
| O=C(O)CNC(=O)CNC(=O)CNC(=O)CSC(=O)c1ccccc1 | inactive | -23.1% | inactive |  |
| Nc1ccc(O)c(C(=O)O)c1 | inactive | 6.74% | inactive |  |
| C[C@@H]1CCC[C@H](C)N1CCCC(O)(c1ccccc1)c1ccccn1 (stereo partly drawn) | inactive | -5.41% | inactive |  |
| O=C(c1ccc(NS(=O)(=O)c2cccc3cccnc23)cc1)N1CCN(CC2CC2)CC1 | inactive | -19.6% | inactive |  |
| OC[C@H]1O[C@@H](n2cnc3c(=S)nc[nH]c32)[C@H](O)[C@@H]1O | 1.19 µM (active) |  | 2.31 µM (active) | 9.2 µM (active) |
| O=C1C(O)=C(O)C(=O)C(O)=C1O | inactive | 13.8% | inactive |  |

| SMILES | Potency [1] | activity (max response) [2] | Potency [3] | Potency [2] |
| --- | --- | --- | --- | --- |
| CC(COc1ccccc1)NN (stereo not drawn) | inactive | 12.2% | inactive |  |
| COc1nc(N)nc2c1ncn2C1OC(CO)C(O)C1O (stereo not drawn) | inactive | 12% | inactive |  |
| CC1(C)O[C@@H]2C[C@H]3[C@@H]4CCC5=CC(=O)C=C[C@]5(C)[C@@]4(F)[C@@H](O)C[C@]3(C)[C@]2(C(=O)CO)O1 | 10.6 µM (active) | 4.2% and -2% | inactive |  |
| O=C(CS(=O)Cc1ccco1)NC/C=C\COc1cc(CN2CCCCC2)ccn1 (stereo not drawn) | inactive | 2.9% | inactive |  |
| COc1cccc2c1C(=O)c1c(O)c3c(c(O)c1C2=O)C[C@@](O)(C(C)=O)C[C@@H]3O[C@H]1C[C@H](N)[C@H](O)[C@H](C)O1 | 42.2 nM (active) and 18.6 nM (active) |  | 461 nM (active) and 2.24 µM (active) | 51.7 nM (active) and 501 nM (active) |
| N/C(=N\N=C\c1ccc(Cl)cc1)N/N=C/c1ccc(Cl)cc1 | inactive | -4.76% | inactive |  |
| Nc1nc(N)c2nc(-c3cccc(Cl)c3)c(N)nc2n1 | 1.48 µM (active) |  | 1.12 µM (active) | 1.26 µM (active) |
| O=C1[C@H](CC[C@H](O)c2ccc(F)cc2)[C@@H](c2ccc(O)cc2)N1c1ccc(F)cc1 | 14.6 µM (active) and 20.9 µM (active) | -3.67% and -14.5% | inactive |  |
| CCOc1c(N2CCOCC2)cnn(C)c1=O | inactive | 6.29% | inactive |  |
| CC(C)n1c(=O)cc(N[C@@H](C)c2ccccc2)[nH]c1=O | 11.8 µM (active) | 6.06% | inactive |  |
| C[C@]12CCC(=O)C=C1[C@@H]1C[C@@H]1[C@H]1[C@@H]3[C@@H]4C[C@@H]4[C@@]4(CCC(=O)O4)[C@@]3(C)CC[C@@H]12 | 21.1 µM (active) and 18.6 µM (active) | -8.86% and -13.4% | inactive |  |
| CS(=O)(=O)c1ccc(-c2nnc(/C=C/c3nnc(-c4ccc(C#N)cc4)o3)n2-c2ccccc2Cl)nc1 | 14.8 µM (active) | -6.81% | inactive |  |
| CNC(=O)CCc1cc(-c2ccc(-c3ccc(C(F)(F)F)cc3)cc2)n(-c2ccc(N3CCNCC3)cc2)n1 | 2.09 µM (active) |  | 7.08 µM (active) | 3.98 µM (active) |
| CC1(C)C(N(O)C(=O)Nc2ccc(Cl)cc2)N(c2ccc(Cl)cc2)C(=O)N1CC(=O)N/N=C/C=C/c1ccc([N+](=O)[O-])o1 (stereo not drawn) | 2.63 µM (active) |  | 20 µM (active) | 25.1 µM (active) |
| O=C1OC2(CCC(C(=O)Nc3ccn(-c4ccccc4F)n3)CC2)c2cnccc21 (stereo not drawn) | 4.17 µM (active) | -3.21% | inactive |  |
| Cn1cc(/C=C/C(=O)c2cccc(F)c2)cc1/C=C/C(=O)NO | 4.17 µM (active) | 9.4% | inactive |  |
| CC(C)(C)CC(C)(C)c1ccc(O)c(Cc2ccc(Cl)cc2Cl)c1 | 15 µM (active) |  | 5.8 µM (active) | 16.4 µM (active) |
| Nc1ccc(C(=O)N2CC3CC(CN(Cc4ccccc4)C3)C2)cc1 | inactive | 7.04% | inactive |  |
| CN(C)CCC[C@@]1(c2ccc(F)cc2)OCc2cc(C#N)ccc21 | 8.41 µM (active) | -9.39% | inactive |  |

| SMILES | Potency [1] | activity (max response) [2] | Potency [3] | Potency [2] |
| --- | --- | --- | --- | --- |
| C[C@]12CCC(=O)C=C1CC[C@H]1[C@@H]3CC[C@](O)(C(=O)CO)[C@@]3(C)C[C@H](O)[C@@]12F | inactive | 6.22% | inactive |  |
| Cn1cc(-c2ccc(S(=O)(=O)n3ccc(/C=C/C(=O)Nc4ccccc4N)c3)cc2)cn1 | 580 nM (active) and 742 nM (active) |  | 0.891 µM (active) | 0.794 µM (active) |
| Cc1cc(/C=c2/sc3nc4ccccc4n3c2=O)c(C)n1-c1ccccc1 | 10.5 µM (active) | -15.5% | inactive |  |
| O=c1ncccn1[C@@H]1O[C@H](CO)[C@@H](O)[C@H]1O | 16.6 µM (active) | -5.69% | inactive |  |
| NC(N)=NN=C(/C=C/c1ccc([N+](=O)[O-])o1)/C=C/c1ccc([N+](=O)[O-])o1 | 5.31 µM (active) |  | 1.03 µM (active) | 2.59 µM (active) |
| Cc1ccccc1-n1nc(-c2c(-c3ccc(F)cc3)nn3c2NC[C@@H](CO)C3)ccc1=O | 2.91 µM (active) | 12.4% | inactive |  |
| O=C(Nc1cnn2ccc(N3CCC[C@@H]3c3cc(F)ccc3F)nc12)N1CC[C@H](O)C1 | inactive | -2.6% | inactive |  |
| COCCN1CCN(Cc2ccc(-c3n[nH]c4c3C(=O)c3c(NC(=O)NN5CCOCC5)cccc3-4)cc2)CC1 | 0.0209 µM (active) |  | 0.891 µM (active) | 0.316 µM (active) |
| Fc1cccc(-n2cnc3c(NCc4nc5c(F)c(F)ccc5[nH]4)nc(N4CCOCC4)nc32)c1 | 0.186 µM (active) |  | 0.447 µM (active) | 0.112 µM (active) |
| CCC1CCCCN1C(=O)n1ncc(C(O)(c2ccccc2)c2ccccc2)n1 (stereo not drawn) | 5.25 µM (active) |  | 28.2 µM (active) | 15.8 µM (active) |
| COc1cc(N)c(Cl)cc1C(=O)NC1CCN(CCCOc2ccc(F)cc2)CC1OC (stereo not drawn) | 23.7 µM (active) | -12.2% | inactive |  |
| C[C@H]1O[C@H](O[C@H]2[C@H](O)[C@@H](O)[C@@H](O[C@H]3[C@H](O)[C@@H](O)C(O)O[C@@H]3CO)O[C@@H]2CO)[C@H](O)[C@@H](O)[C@@H]1N[C@H]1C=C(CO)[C@@H](O)[C@H](O)[C@H]1O (stereo partly drawn) | inactive | -4.82% | inactive |  |
| CN1Cc2c(N)cccc2C(c2ccccc2)C1 (stereo not drawn) | inactive | -0.946% | inactive |  |
| COc1ccc(Cl)c(Nc2nc3ccccc3nc2NS(=O)(=O)c2cccc(NC(=O)C(C)(C)N)c2)c1 | 8.2 µM (active) |  | 20 µM (active) | 25.1 µM (active) |
| COC(=O)C(c1ccccc1Cl)N1CCc2sccc2C1 (stereo not drawn) | inactive | 0.0767% | inactive |  |
| Cc1cc(-n2c(=O)ccc3cnc4[nH]ccc4c32)ccc1F | 18.6 µM (active) | -19.3% | inactive |  |
| CC(=O)O[C@]1(C(C)=O)CC[C@H]2[C@@H]3C=C(Cl)C4=CC(=O)[C@@H]5C[C@@H]5[C@]4(C)[C@H]3CC[C@@]21C | 14.6 µM (active) | -7.85% and -11.2% | inactive |  |
| CS(=O)(=O)N1CCN(Cc2cc3nc(-c4cccc5[nH]ncc45)nc(N4CCOCC4)c3s2)CC1 | 461 nM (active) and 2.09 µM (active) |  | 2.24 µM (active) | 17.8 µM (active) |
